Activity calls are given as the source filed them. How the source made its calls: active means hit-call score of the fitted dose curve at least 0.9, where 1 is the maximum; inactive means score below 0.9.
Experiment: APR_HepG2_CellCycleArrest_24hr: Apredica 24-hour HepG2 Assay for Cell Cycle Arrest (AID 2282905);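 further: cell cycle arrest scored as ratio of 2N to 4N nuclear DNA content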
Conditions: imaging, actives raise or lower the signal
Method: APR_HepG2_24hr is a cell-based, multiplexed-readout assay that uses HepG2, a human liver cell line, with measurements taken at 24 hours after chemical dosing in a 384-well plate.APR_HepG2_CellCycleArrest_24hr is one of 10 assay component(s) measured or calculated from the APR_HepG2_24hr assay. It is designed to make measurements of cell phenotype, a form of morphology reporter, as detected with fluorescence intensity signals by HCS Fluorescent Imaging technology.Data from the assay component APR_HepG2_CellCycleArrest_24hr was analyzed into 1 assay endpoint. This assay endpoint, APR_HepG2_CellCycleArrest_24hr, was analyzed with bidirectional fitting relative to DMSO as the negative control and baseline of activity. Using a type of morphology reporter, measures of all nuclear dna for gain or loss-of-signal activity can be used to understand the signaling at the pathway-level as they relate to the gene . Furthermore, this assay endpoint can be referred to as a primary readout, because this assay has produced multiple assay endpoints where this one serves a signaling function. To generalize the intended target to other relatable targets, this assay endpoint is annotated to the cell cycle intended target family, where the subfamily is arrest.
Cells were treated with dimethyl sulfoxide (DMSO) as a solvent control at a final concentration of 0.5% v/v or with compounds in DMSO with a resulting final DMSO concentration of 0.5% v/v. Compound treatment was done at concentrations of 0.39, 0.78, 1.56, 3.12, 6.24, 12.5, 25, 50, 100, and 200 uM in duplicate on each plate. Cells were treated with compounds for 1, 24, or 72 hr. Carbonyl […] m-chloro-phenylhydrazone (CCCP) and taxol were used as positive controls for mitochondrial function and cytoskeletal stability, respectively; DMSO served as the negative control for this experiment. Cells were fixed by the direct addition of 50 uL formaldehyde in Hank's Balanced Salt Solution (HBSS) to a final concentration of 3.7%. After incubation in the fixation medium for 30 min at room temperature (293-298 K), cells were rinsed twice with HBSS and treated with cell permeabilization buffer (16 uL of 0.5% Triton X-100) for 10 min at room temperature (293-298 K) before labeling. For mitochondrial membrane potential and mitochondrial measurements, pre-fixed cells were incubated with 50 uL of MitoTracker Red CMXRos (Invitrogen) at a concentration of 250 nM for 30 min before fixation. In the remaining cases, post-fixed cells were labeled by incubation with a multiplexed mixture of primary antibodies in HBSS for 60 min at room temperature (293-298 K) to detect immunoreactivity of c-Jun (1:500), phospho-histone H3 (1:100), phospho-histone H2A.x (1:200), p53 (1:400), alpha-tubulin (1:200) and Hoechst 33342 (2 ug/mL). Cells were labeled for multiplexed imaging on two separate plates: a) Hoechst 33342, MitoTracker Red, phospho-histone H3, and alpha-tubulin, and b) Hoechst 33342, phospho-histone H2A.x, and c-Jun. A final rinse with HBSS (50 uL) was performed before analysis. The primary and secondary antibodies for the proteins were phospho-histone H3 (rabbit anti-phospho-histone H3 and FITC-donkey anti-rabbit IgG), phospho-histone H2A.x (mouse anti-phospho-histone H2A.x and FITC-donkey anti-mouse IgG), c-Jun (rabbit anti-phospho-c-Jun and Cy3-donkey anti-rabbit IgG), p53 (sheep anti-p53 and Cy5-donkey anti-sheep IgG), alpha-tubulin (mouse anti-alpha-tubulin and Cy5-donkey anti-mouse IgG). These antibodies are available as the CellCiphr HepG2 assay kit (Millipore).Digital images of each well were captured using a Cellomics ArrayScan VTI (Thermo Scientific Cellomics) (0.8 NA objective, 0.63x optical coupler, and XF-93 filter set) at 20x magnification. The images were acquired using the autofocus feature of the ArrayScan instrument, which entails the following steps. First, the camera focuses on channel 1 (Hoechst 33342), where nuclei are identified. Second, a Z offset of 1 um is used for capturing mitochondria (MitoTracker Red). […]

Row | SMILES | outcome | AC50
1 | CCC(=NOC/C=C/Cl)C1=C(O)CC(C2CCOCC2)CC1=O (stereo not given) | inactive | –
2 | C=C(C)[C@H]1Cc2c(ccc3c2O[C@@H]2COc4cc(OC)c(OC)cc4[C@@H]2C3=O)O1 | – | 0.0391 µM (active)
3 | C[Si](Cn1cncn1)(c1ccc(F)cc1)c1ccc(F)cc1 | inactive | –
4 | CON=C(C(=O)OC)c1ccccc1CON=C(C)c1cccc(C(F)(F)F)c1 | inactive | –
5 | Nc1nc(N)nc(NC2CC2)n1 | inactive | –
6 | CCOP(=S)(OCC)Oc1ccc2c(C)c(Cl)c(=O)oc2c1 | inactive | –
7 | CCOP(=S)(OCC)SCCSCC | inactive | –
8 | COP(=O)(NC(C)=O)SC (stereo not given) | inactive | –
9 | CCCOc1nn(C(=O)NS(=O)(=O)c2ccccc2C(=O)OC)c(=O)n1C | inactive | –
10 | CCOP(=O)(NC(C)C)Oc1ccc(SC)c(C)c1 (stereo not given) | inactive | –
11 | CCCCSP(=O)(SCCCC)SCCCC | inactive | –
12 | CC1=NNC(=O)N(/N=C/c2cccnc2)C1 | inactive | –
13 | CCC(=O)Nc1ccc(Cl)c(Cl)c1 | – | 79.3 µM (active)
14 | CC(Oc1cccc(Cl)c1)C(=O)O (stereo not given) | inactive | –
15 | CC1(C(=O)Nc2ccc(O)c(Cl)c2Cl)CCCCC1 | inactive | –
16 | CNC(=O)Oc1cccc2c1OC(C)(C)O2 | – | 127 µM (active)
17 | COP(=O)(OC)C(O)C(Cl)(Cl)Cl (stereo not given) | – | 164 µM (active)
18 | CCOC(=O)CC(SP(=O)(OC)OC)C(=O)OCC (stereo not given) | inactive | –
19 | CCC(CC)Nc1c([N+](=O)[O-])cc(C)c(C)c1[N+](=O)[O-] | inactive | –
20 | C#CC(C)(C)NC(=O)c1cc(Cl)cc(Cl)c1 | inactive | –

Row | SMILES | outcome | AC50
21 | O=[N+]([O-])c1cc(C(F)(F)F)c(Cl)c([N+](=O)[O-])c1Nc1ncc(C(F)(F)F)cc1Cl | – | 1.37 µM (active)
22 | CNc1cnn(-c2cccc(C(F)(F)F)c2)c(=O)c1Cl | inactive | –
23 | CSc1nnc(C(C)(C)C)c(=O)n1N | inactive | –
24 | CCCCOC(=O)c1ccccc1C(=O)O | inactive | –
25 | CCc1cnc(C2=NC(C)(C(C)C)C(=O)N2)c(C(=O)O)c1 (stereo not given) | inactive | –
26 | CN(C)NC(=O)CCC(=O)O | inactive | –
27 | CCOP(=O)(OCC)Oc1cc(C)nc(C(C)C)n1 | inactive | –
28 | S=C1NCCN1 | inactive | –
29 | CC(COc1ccc(Oc2ccccc2)cc1)Oc1ccccn1 (stereo not given) | – | 77 µM (active)
30 | CCCCOC(=O)[C@@H](C)Oc1ccc(Oc2ccc(C#N)cc2F)cc1 | – | 96.9 µM (active)
31 | CCCSP(=O)(OCC)Oc1ccc(Br)cc1Cl (stereo not given) | inactive | –
32 | COc1cc(OC)nc(Sc2cccc(Cl)c2C(=O)O)n1 | inactive | –
33 | COP(=O)(OC)OC(Br)C(Cl)(Cl)Br (stereo not given) | inactive | –
34 | CNC(=O)ON=C(SC)C(=O)N(C)C | inactive | –
35 | CCc1cccc(CC)c1N(COC)C(=O)CCl | – | 60.9 µM (active)
36 | CCc1cccc(C)c1N(C(=O)CCl)C(C)COC (stereo not given) | inactive | –
37 | CC(C)=CC1C(C(=O)OCN2C(=O)C3=C(CCCC3)C2=O)C1(C)C (stereo not given) | inactive | –
38 | O=c1ccc(=O)[nH][nH]1 | inactive | –
39 | CCOP(=S)(OCC)Oc1ccc([N+](=O)[O-])cc1 | inactive | –
40 | CN(C)[C@@H]1C(=O)C(C(N)=O)=C(O)[C@@]2(O)C(=O)C3=C(O)c4c(O)cccc4[C@@](C)(O)[C@H]3[C@H](O)[C@@H]12 | inactive | –
